Data reported in PubChem BioAssay AID1458 (National Center for Advancing Translational Sciences (NCATS), 2008).
Among all 210,000 compounds or so, about 5,900 (2.8%) were called active. Not shown: some 5% with an inconclusive outcome. The entries come from a sample that favours actives as a whole. Values without a mark were called inactive. Calls follow the shape of the dose curve; as a rule, active = well fitted activation curve with a large enough effect; inconclusive = small, poorly fitted or top-dose-only effect; inactive = no such curve, though single readings can be large or run the other way.
Potency is read from the fitted curve at half-maximal effect.

Test: qHTS Assay for Enhancers of SMN2 Splice Variant Expression; also: nearly all actives have a fitted effect of over 55% in size; as to activity change, positive = activation: % of control where 0% means no effect
Conditions: HEK293 SMN2-luciferase splicing reporter, luminescence, 30-36 h; series mostly up to 46.1 µM; activity change, positive = activation: at the top concentration
In short: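 qHTS luciferase splicing reporter: luminescence rises when SMN2 exon 7 is included in transfected HEK293 cells. Compound exposure lasted 30-36 h at 37C, with 4.5 mM final sodium butyrate as control, followed by a ONE-Glo read.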
In the case of `N#C/C(=C\c1ccccc1F)c1nc2ccccc2c(=O)[nH]1`, the “activity change, positive = activation” value is reported as -1.96%.
For `O=C(CCn1c(=O)c2ccccc2n(Cc2ccc(Cl)cc2)c1=O)NCc1ccc2c(c1)OCO2`, the “activity change, positive = activation” value was 10.9%.
In the case of `COc1cc(SC)ccc1C(=O)NCCOc1ccccc1Cl`, the Potency is reported as 12.6 µM (active).
In the case of `O=C(Nc1ccn(Cc2ccccc2)n1)c1cccc(F)c1`, the Potency is reported as 2.82 µM (active).
For `O=C(NC(=O)N1CCOCC1)c1ccccc1`, the “activity change, positive = activation” value was -3.17%.
In the case of `O=C(/C=C/c1ccc2c(c1)OCO2)NCc1ccc(F)cc1`, the “activity change, positive = activation” value is reported as 1.74%.
In the case of `COCc1nnc(NC(=O)c2ccc3c(c2)OCO3)s1`, the Potency is reported as 14.1 µM (active).
For `CC(C)(C)c1csc(NC2=NS(=O)(=O)c3ccccc32)n1`, the Potency was 8.91 µM (active).
With `Cc1cc(/C=C2/C(=N)N3C(=NC2=O)SN=C3S(C)(=O)=O)c(C)n1-c1ccccc1` the Potency was 15.8 µM (active).
In the case of `CCOC(=O)c1ccccc1NC(=O)c1nn(-c2ccc(OC)c(Cl)c2)c(=O)c2c1c1ccccc1n2C`, the “activity change, positive = activation” value is reported as -6.12%.
For `CC(c1ccco1)N(C(=O)Nc1ccccc1)C1CCCCC1` (stereo unspecified), the “activity change, positive = activation” value was 1.7%.
In the case of `COc1ccc(-c2c3c(=O)n(C)c(=O)n(C)c3c3c(C)nc4ccccc4n23)cc1`, the “activity change, positive = activation” value is reported as 7.52%.
With `COc1cccc(C(=O)c2sc3nc(-c4ccccc4)cc(C(F)(F)F)c3c2N)c1` the “activity change, positive = activation” value was -9.67%.
For `COc1ccccc1-c1nnc(NC(=O)c2cccc(N3C(=O)CCC3=O)c2)o1`, the “activity change, positive = activation” value was 2.48%.
For `COc1cc(Nc2nc(-c3ccc(OC)c(OC)c3)nc3ccccc23)cc(OC)c1`, the “activity change, positive = activation” value was -30%.
For `CCOC(=O)c1ccc(-c2ccc(/C=C(\C#N)C(=O)Nc3ccc(OCC)cc3)o2)cc1`, the “activity change, positive = activation” value was -11.3%.
With `Cc1sc(C2C(C#N)=C(N)N(c3cccc(Cl)c3)C3=C2C(=O)CCC3)cc1CN1CCOCC1` (stereo unspecified) the “activity change, positive = activation” value was 8.27%.
In the case of `Cc1ccccc1C(=O)NCc1nc(-c2ccc(Cl)cc2)no1`, the “activity change, positive = activation” value is reported as -15.9%.
For `CCOc1ccc(C(=O)c2cn(Cc3ccccc3OC)c3ccc(F)cc3c2=O)cc1`, the “activity change, positive = activation” value was 6.96%.
In the case of `C=C1O[C@@](CO)(n2cnc3c(N)ncnc32)[C@H](O)[C@@H]1O`, the “activity change, positive = activation” value is reported as -7.24%.
With `CCOc1ccc(S(=O)(=O)Nc2ccc3oc4c(c3c2)CC(C)CC4)cc1` (stereo unspecified) the “activity change, positive = activation” value was -8.65%.
With `CCOC(=O)CSc1nc2ccc(C)cc2[nH]1` the “activity change, positive = activation” value was -0.138%.
In the case of `CCCCCn1c(=O)[nH]c2cc(C(=O)NCCN(C)CCCC)ccc2c1=O`, the “activity change, positive = activation” value is reported as 15.9%.
With `Cc1ccc(C)c(N2CCN(C(=O)CN3C(=O)COc4ccc(S(=O)(=O)N5CCCCCC5)cc43)CC2)c1` the “activity change, positive = activation” value was 6.26%.
In the case of `CCc1nn(CC(=O)N2CCN(c3ccc(Cl)cc3)CC2)c(=O)c2cc3occc3n12`, the “activity change, positive = activation” value is reported as -8.33%.
With `O=C(Nc1cc(N2CCOCC2)ncn1)NC1(C(F)(F)F)Oc2ccc(Cl)cc2O1` (stereo unspecified) the Potency was 20 µM (active).
With `COC(=O)CSc1nccc(-c2cccs2)n1` the “activity change, positive = activation” value was -2.36%.
In the case of `O=[N+]([O-])c1cc(C(F)(F)F)ccc1NN=C1CCCC1`, the “activity change, positive = activation” value is reported as 5.28%.
For `COc1cc2c(=O)c(S(=O)(=O)c3ccc(C(C)C)cc3)cn(Cc3ccccc3C)c2cc1OC`, the “activity change, positive = activation” value was -15.4%.
For `CC(=O)Nc1ccccc1NC(=O)c1cc(C)cc(C)c1`, the “activity change, positive = activation” value was -2.07%.
For `Cc1cccc(-c2nnc(SCC(=O)N3CCCc4ccccc43)o2)c1`, the “activity change, positive = activation” value was -8.01%.
For `O=C(/C=C\NCC(=O)c1ccccc1)c1ccccc1`, the “activity change, positive = activation” value was -5.93%.
For `CC(OC(=O)c1ccc2ccccc2n1)C(=O)c1ccccc1` (stereo unspecified), the “activity change, positive = activation” value was -3.13%.
In the case of `C1=C(CCNc2ncnc3c2cnn3-c2ccccc2)CCCC1`, the Potency is reported as 12.6 µM (active).
In the case of `Cc1ccc(CNC(=O)C2CCN(S(=O)(=O)c3ccc4nc5c(c(C(=O)O)c4c3)CC(C)CC5)CC2)cc1` (stereo unspecified), the “activity change, positive = activation” value is reported as 4.28%.
With `CCCC12CN3CC(C)(CN(C1)C3c1ccccc1Cl)C2=O` (stereo unspecified) the “activity change, positive = activation” value was 3.3%.
For `Cc1ccc(NC(=O)NC(=O)N(C2CCCCC2)S(=O)(=O)c2ccccc2)cc1`, the Potency was 7.94 µM (active).
For `CCCCS(=O)(=O)c1oc(-c2cccs2)nc1S(=O)(=O)c1ccccc1`, the “activity change, positive = activation” value was -103%.
With `Cc1ccc2nc(/C(C#N)=C\c3ccc(OC(=O)c4cccs4)cc3)[nH]c2c1` the “activity change, positive = activation” value was 1.65%.
For `Cc1ccc(-c2cn3cc(C)ccc3n2)cc1`, the “activity change, positive = activation” value was -85.6%.
With `COc1ccc(CC(N)C(=O)NC2C(O)[C@H](n3cnc4c(N(C)C)ncnc43)O[C@@H]2CO)cc1` (stereo partly specified) the “activity change, positive = activation” value was -70.3%.
For `c1ccc2sc(SCCSc3nc4ccccc4s3)nc2c1`, the activity change, positive = activation was -8.26% [at 9.22 µM].
In the case of `CC(=O)Nc1ccc(C(=O)Nc2nc(-c3cc(C)n(Cc4ccccc4)c3C)cs2)cc1`, the “activity change, positive = activation” value is reported as -33.5%.
In the case of `c1ccc(-c2[nH]ncc2-c2nc3ccccc3[nH]2)cc1`, the “activity change, positive = activation” value is reported as 23.7%.
With `COc1ccc(Cl)cc1NC(=O)Cn1c(=O)c2ccccc2n2nncc12` the “activity change, positive = activation” value was -15.1%.
In the case of `O=C(NCCc1ccccc1)c1ccc(OCCOc2ccccc2)cc1`, the “activity change, positive = activation” value is reported as -1.13%.
With `Nc1nonc1C(=O)NCCc1ccccc1` the “activity change, positive = activation” value was -21%.
For `CSc1ccc(NC(=O)Cn2nnnc2-c2ccccc2F)cc1`, the “activity change, positive = activation” value was -1.68%.
For `COc1ccc(-c2nc(-c3ccccc3)no2)c(OC)c1`, the Potency was 0.447 µM (active).
For `Cc1ccc(-c2csc(NC(=O)Cc3cccs3)n2)cc1C`, the “activity change, positive = activation” value was -12.8%.
In the case of `CCOc1ccc(-c2cc3nc(C4CCN(C(=O)OC(C)(C)C)CC4)c(C(=O)Nc4cccc(CC)c4)cn3n2)cc1`, the “activity change, positive = activation” value is reported as 6.72%.
